The record followed here is PubChem BioAssay (Tox21).

A short description of test [1]: qHTS assay to identify small molecule antagonists of the glucocorticoid receptor (GR) signaling pathway - cell viability counter screen (AID 720693). Further: nearly all actives have a fitted effect of over 55% in size. Background: In qHTS, concentration-response curves come from the screen itself.
Test [2] is described as follows: qHTS assay for identifying genotoxic compounds that show differential cytotoxicity against isogenic chicken DT40 cell lines with known DNA damage response pathways - wild type cell line (AID 743012). Further: nearly all actives have a fitted effect of over 60% in size. Further: potency means the concentration at half of the fitted maximal effect. Put shortly:
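Cytotoxicity in repair-proficient parental chicken DT40 cells serves as the comparator for Rad54/Ku70- and Rev3-deficient lines. Cells were exposed to compounds for 40 h at 37 C/5% CO2, and ATP-based luminescence (CellTiter-Glo) measured viability.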

Test [3] is described as follows: qHTS assay for identifying genotoxic compounds that show differential cytotoxicity against isogenic chicken DT40 cell lines with known DNA damage response pathways - Rev3 mutant cell line (AID 743014). Further: nearly all actives have a fitted effect of over 55% in size. Further: potency means the concentration at half of the fitted maximal effect.
Test [4] is described as follows: qHTS assay for identifying genotoxic compounds that show differential cytotoxicity against isogenic chicken DT40 cell lines with known DNA damage response pathways - Rad54/Ku70 mutant cell line (AID 743015). Further: nearly all actives have a fitted effect of over 60% in size. Further: potency means the concentration at half of the fitted maximal effect.
Test [5] in a line: qHTS assay to identify small molecule antagonists of the androgen receptor (AR) signaling pathway - cell viability counter screen (AID 743033; further: nearly all actives have a fitted effect of over 45% in size).
Test [6] is described as follows: qHTS assay to identify small molecule antagonists of the androgen receptor (AR) signaling pathway using the MDA cell line - cell viability counter screen (AID 743041; further: nearly all actives have a fitted effect of over 45% in size). In a few lines:
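In this qHTS counter assay, fluorescence intensity after CellTiter-Fluor addition indicated viability of MDA-kb2 AR-luc cells given compounds and R1881 for 16 h at 37C.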

The target in test [7] is Androgen receptor (Homo sapiens) (UniProt P10275). The experiment in a line: qHTS assay to identify small molecule agonists of the androgen receptor (AR) signaling pathway (AID 743036; active means well fitted activation curve with a large enough effect in the signal ratio in the repeat runs, with a control signal flat, not every such curve was filed as active; the % refers to the signal ratio). Put shortly:
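Cell-based FRET reporter assay: HEK293 line with a UAS-beta-lactamase construct, compounds added in DMSO, 16 h exposure at 37C, then 2 h substrate step at room temperature and fluorescence intensity read.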

Test [8] shares this target. The experiment in a line: qHTS assay to identify small molecule agonists of the androgen receptor (AR) signaling pathway using the MDA cell line (AID 743040; further: nearly all actives have a fitted effect of over 20% in size). Put shortly:
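Cell-based luciferase reporter: MDA-kb2, MMTV promoter (AR + GR response elements). 16 h compound exposure at 37C; ONE-Glo, 30 min RT, luminescence.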

Test [9] has the same target. The experiment in a line: qHTS assay to identify small molecule antagonists of the androgen receptor (AR) signaling pathway (AID 743035; active means well fitted inhibition curve with a large enough effect in the signal ratio in the repeat runs, not every such curve was filed as active; the % refers to the signal ratio). In a few lines:
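Steps: seed AR-UAS-bla GripTite HEK293 cells, incubate 4 h at 37C; pin in test compound, then add agonist R1881; incubate 16 h at 37C; add LiveBLAzer B/G FRET substrate, 2 h at room temperature; read fluorescence.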

Test [10] can be described thus: qHTS assay to identify small molecule antagonists of the thyroid receptor (TR) signaling pathway - cell viability counter screen (AID 743064). Further: nearly all actives have a fitted effect of over 50% in size. Put shortly: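 In rat pituitary GH3.TRE-Luc reporter cells co-exposed to compound and 1 nM T3 for 23.5 h, cytotoxicity was assessed with CellTiter-Fluor in the same wells, read by fluorescence.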

Values without a mark were called inactive. Results filed as inconclusive are left out. Calls of active or inactive are those of the source. Unless noted, the call rests on the fitted dose curve; in most records, active means well fitted curve in the direction sought with a large enough effect in the repeat runs; inconclusive means weak or mixed curves; inactive means no such curve, though single readings can be large; an effect the other way counts as inactive or inconclusive.
On the % scale 0 is the no-effect control and ±100 the full control effect.

Sequence of Androgen receptor (Homo sapiens) (P10275 whole entry, looked up): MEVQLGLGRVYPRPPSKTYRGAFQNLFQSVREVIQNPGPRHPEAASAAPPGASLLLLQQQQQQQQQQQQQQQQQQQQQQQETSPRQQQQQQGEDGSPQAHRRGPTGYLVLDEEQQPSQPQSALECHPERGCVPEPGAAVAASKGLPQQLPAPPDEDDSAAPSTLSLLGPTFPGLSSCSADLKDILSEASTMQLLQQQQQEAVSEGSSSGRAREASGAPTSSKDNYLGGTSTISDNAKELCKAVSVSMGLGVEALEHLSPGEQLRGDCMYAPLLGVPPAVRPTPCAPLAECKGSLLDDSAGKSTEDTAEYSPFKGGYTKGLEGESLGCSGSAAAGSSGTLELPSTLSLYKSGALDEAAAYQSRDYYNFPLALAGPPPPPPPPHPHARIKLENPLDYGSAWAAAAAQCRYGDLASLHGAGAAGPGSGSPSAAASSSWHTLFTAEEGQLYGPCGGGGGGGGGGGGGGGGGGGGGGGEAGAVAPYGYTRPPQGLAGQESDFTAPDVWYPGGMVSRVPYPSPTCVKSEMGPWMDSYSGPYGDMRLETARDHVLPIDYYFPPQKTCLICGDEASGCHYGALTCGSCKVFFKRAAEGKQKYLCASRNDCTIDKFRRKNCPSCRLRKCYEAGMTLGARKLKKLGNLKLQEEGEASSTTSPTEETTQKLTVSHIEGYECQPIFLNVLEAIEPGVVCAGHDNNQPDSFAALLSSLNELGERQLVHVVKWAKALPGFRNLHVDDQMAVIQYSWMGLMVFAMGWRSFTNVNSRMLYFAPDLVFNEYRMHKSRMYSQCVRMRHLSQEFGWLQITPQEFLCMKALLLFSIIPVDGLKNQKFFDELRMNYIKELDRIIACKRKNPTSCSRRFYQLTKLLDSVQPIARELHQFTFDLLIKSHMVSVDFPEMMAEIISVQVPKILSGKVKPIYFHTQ

Consider `CC(COc1ccccc1)NN` (configuration not stated), for which the molecule was called inactive in [1] and in [5]. Also, the Potency result in [2], in test [3], in [4] and in test [6] was “inactive” in each case.
In the case of `C[N+]1(C)[C@@H]2CC(OC(=O)[C@H](CO)c3ccccc3)C[C@H]1[C@@H]1O[C@@H]12` (some centres not stated), the molecule was called inactive in test [1] and in test [5]. The Potency entry in [2], in test [3], in test [4] and in [6] was “inactive” each time.
Regarding `COC(=O)Nc1ccc(Cl)c(Cl)c1`, the call in test [1], in [5] and in [7] was inactive. Moreover, the Potency result in test [2], in test [3], in test [4], in [8] and in test [6] was “inactive” throughout.
`Cc1ccnc(NS(=O)(=O)c2ccc(N)cc2)n1`: the result in test [1] and in test [5] was inactive. The Potency result in test [2], in test [3], in test [4] and in test [6] was “inactive” throughout.
With `Cc1ccc(C(=O)c2ccccc2)cc1`, the outcome in test [1], in test [5] and in test [7] was inactive. In addition, the Potency is 61.1 µM (active) in test [2], 54.5 µM (active) in [3] and 68.6 µM (active) in test [4]. For the same molecule, the Potency result in [9], in test [8], in test [6] and in test [10] was “inactive” throughout.
For `CC1OC1C1CCC2(C)OC2C1` (configuration not stated), the result in [1] and in test [5] was inactive. Besides, the Potency entry in [2], in test [3], in test [4] and in [6] was “inactive” in each case.
As to `O=C(O)CCSCCC(=O)O`, the call in test [1], in test [5] and in test [7] was inactive. Besides, the Potency result in test [2], in test [3], in test [4], in test [8] and in test [6] was “inactive” throughout.
In the case of `CC[N+](CC)(CC)CCOc1cccc(OCC[N+](CC)(CC)CC)c1OCC[N+](CC)(CC)CC`, the result in test [1] and in test [5] was inactive. The Potency entry in test [2], in test [3], in [4], in [9], in [8] and in test [6] was “inactive” in each case. Also, in test [10], the Potency result was “inactive”.
As to `CC(=O)N[C@H]1[C@H]([C@H](O)[C@H](O)CO)OC(C(=O)O)=C[C@@H]1N=C(N)N`, the call in [1], in [5] and in test [7] was inactive. Moreover, the Potency entry in test [2], in test [3], in [4], in [9], in [8] and in test [6] was “inactive” in each case. In addition, in test [10], the Potency result was “inactive”.
On to `CC1CCC(CO)CC1` (configuration not stated), for which the result in [1] and in test [5] was inactive. For the same molecule, the Potency entry in test [2], in test [3], in test [4], in test [9], in test [8] and in test [6] was “inactive” each time. For the same molecule, the Potency entry in test [10] was “inactive”.
With `Cc1cc(C)c(N=Nc2c(O)c(S(=O)(=O)O)cc3cc(S(=O)(=O)O)ccc23)cc1C`, the viability change, negative = cytotoxic in test [1] is -0.62% [at 7.04 µM]; in [6], -1.15% [at 8.47 µM]. For the same molecule, the activity change, negative = cytotoxicity in test [2] was -7.67% [at 8.52 µM]; in [4] it was 1.01% [at 8.55 µM]; in [5] it was -2% [at 7.04 µM]. The activity, negative = cytotoxicity in [3] was 0.342% [at 8.53 µM]. In test [10], the activity change, negative = cytotoxic is -15.7% [at 8.44 µM].
Turning to `CCCCCC(C)N` (configuration not stated), the outcome in test [1] and in test [5] was inactive. Further, the Potency entry in test [2], in test [3], in test [4], in test [9], in [8] and in [6] was “inactive” in each case. Also, the Potency result in test [10] is “inactive”.
As for `CCCCOCCOC(=O)COc1cc(Cl)c(Cl)cc1Cl`, the molecule was classed as inactive in [1], in test [5] and in [7]. For the same molecule, the Potency result in test [2], in test [3], in test [4], in test [9], in test [8] and in [6] was “inactive” throughout. For the same molecule, the Potency entry in [10] was “inactive”.
Take `NCCCC[C@H](N[C@@H](CCc1ccccc1)C(=O)O)C(=O)N1CCC[C@H]1C(=O)O`: the molecule was called inactive in [1] and in [5]. Besides, the Potency entry in test [2], in test [3], in test [4] and in test [6] was “inactive” throughout.
As for `Nc1c2c(nc3c1CCC3)CCCC2`, the outcome in test [1] and in [5] was inactive. In addition, the Potency result in test [2], in [3], in [4], in test [8] and in test [6] was “inactive” in each case.
As to `CC(C)(C)C(=O)c1ccccc1`, the outcome in [1] and in test [5] was inactive. The Potency result in [2], in [3], in test [4] and in test [6] was “inactive” each time.
As to `CC(CO)(CO)[N+](=O)[O-]`, the result in test [1] and in test [5] was inactive. The Potency entry in [2], in test [3], in test [4], in [6] and in [10] was “inactive” in each case.
Turning to `CC(C)C1CCC(O)CC1` (configuration not stated), the outcome in test [1], in [5] and in [7] was inactive. Also, the Potency result in test [2], in test [3], in test [4], in test [9], in [8] and in test [6] was “inactive” throughout. The Potency entry in [10] was “inactive”.
In the case of `CCN(Cc1ccccc1)c1ccccc1`, the call in [1], in test [5] and in [7] was inactive. Besides, the Potency result in test [2], in test [3], in [4], in [9], in test [8] and in test [6] was “inactive” each time.
For `O=C(O)c1cc(C(=O)O)cc(C(=O)O)c1`, the molecule was classed as inactive in [1] and in test [5]. Also, the Potency entry in [2], in test [3], in test [4], in test [6] and in [10] was “inactive” throughout.
`C[N+](C)(C)CCCCCCCCCC[N+](C)(C)C`: the result in [1] and in [5] was inactive. For the same molecule, the Potency entry in test [2], in test [3], in test [4] and in test [6] was “inactive” in each case.
With `Cc1ccc(-c2ncc(Cl)cc2-c2ccc(S(C)(=O)=O)cc2)cn1`, the result in test [1], in test [5] and in [7] was inactive. For the same molecule, the Potency result in test [2], in test [3], in test [4], in test [9], in test [8] and in test [6] was “inactive” throughout. In addition, in [10], the Potency result is “inactive”.
As to `C[C@H]1[C@H](NC(=O)/C(=N/OC(C)(C)C(=O)O)c2csc(N)n2)C(=O)N1S(=O)(=O)O` (stereo in doubt), the outcome in test [1] and in test [5] was inactive. The Potency result in test [2], in test [3], in test [4] and in test [6] was “inactive” each time.
As to `COCCOC[C@H](CC1(C(=O)NC2CCC(C(=O)O)CC2)CCCC1)C(=O)Oc1ccc2c(c1)CCC2` (some centres not stated), the result in test [1], in [5] and in [7] was inactive. Moreover, the Potency result in test [2], in test [3], in test [4], in [9], in test [8] and in [6] was “inactive” in each case.
For `CO[C@@]1(NC(=O)CSC[C@@H](N)C(=O)O)C(=O)N2C(C(=O)O)=C(CSc3nnnn3C)CS[C@@H]21`, the molecule was classed as inactive in test [1], in test [5] and in [7]. For the same molecule, the Potency result in test [2], in test [3], in [4], in [8], in test [6] and in test [10] was “inactive” throughout.
For `CC1=NS(=O)(=O)c2cc(Cl)ccc2N1`, the molecule was classed as inactive in [1] and in test [5]. The Potency entry in test [2], in [3], in [4] and in test [6] was “inactive” throughout.
Take `CC1(C)OC[C@@H](COC(=O)CCc2ccc(OC[C@@H](O)CNCCNC(=O)N3CCOCC3)cc2)O1`: the result in [1], in test [5] and in test [7] was inactive. Also, the Potency entry in test [2], in [3], in test [4], in test [9], in test [8] and in test [6] was “inactive” each time. For the same molecule, the Potency result in test [10] was “inactive”.
